Records with an inconclusive call do not appear. Activity calls are given as the source filed them. The call rests on the fitted dose curve; in most records, active means well fitted curve in the direction sought with a large enough effect; inconclusive means small, poorly fitted or top-dose-only effect, or another doubt; inactive means no such curve, though single readings can be large; an effect the other way counts as inactive or inconclusive.
How the values were obtained:
[1] = tested on: Zika virus NS2B-NS3 protease (unlinked complex); test: Confirmatory screen GU AMC qHTS for Zika virus inhibitors (AID 1347153);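 further: enzyme at 25 nM with substrate at 10 µM below its Km of 18.3 µM; potency means the concentration at half of the fitted maximal effect; nearly all actives have a fitted effect of over 70% in size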
In short: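 Unlinked NS2B-NS3 complex (25 nM) in 10 mM Tris-HCl pH 8.0, 0.01% Tween 20 preincubated 15 min with compound, then 10 microM Bz-Nle-KRR-AMC (Km 18.3 µM). Fluorescence change over 15 min, normalized, Hill-fitted.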

[2] = Confirmatory screen GU Rhodamine qHTS for Zika virus inhibitors qHTS (AID 1347157); further: nearly all actives have a fitted effect of over 70% in size; further: potency means the concentration at half of the fitted maximal effect
In short: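 Percent inhibition derives from the 15-min fluorescence change (ex 480, em 540 nm), normalized to no-enzyme and no-inhibitor wells. Reactions contained 25 nM NS2B-NS3 complex and 1.5 microM substrate in 10 mM Tris-HCl pH 8.0.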

[3] = tested on: Zika virus NS2B-NS3 protease (unlinked complex); test: Primary screen GU Rhodamine qHTS for Zika virus inhibitors: Unlinked NS2B-NS3 protease assay (AID 1347159); further: nearly all actives have a fitted effect of over 60% in size; further: potency means the concentration at half of the fitted maximal effect
In short: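 Noncovalent NS2B hydrophilic domain/NS3 protease complex (25 nM final) in 10 mM Tris-HCl pH 8.0, 0.01% Tween 20, preincubated 15 min with compounds (up to 114 microM), then 1.5 microM Rhodamine110 substrate. Fluorescence change over 15 min fitted to 4-parameter Hill.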

[4] = tested on: Zika virus NS2B-NS3 protease (linked construct); test: Primary screen NINDS Rhodamine qHTS for Zika virus inhibitors (AID 1347160); further: nearly all actives have a fitted effect of over 55% in size; further: potency means the concentration at half of the fitted maximal effect
In short: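 Purified NS2B-NS3 protease with the NS2B hydrophilic domain joined by a flexible linker (25 nM) in 10 mM Tris-HCl pH 8.0, 0.01% Tween 20, preincubated 15 min at RT with compound; Rhodamine110 peptide substrate 1.5 µM; fluorescence change over 15 min; 4-parameter Hill fit.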

[5] = tested on: Zika virus NS2B-NS3 protease (linked); test: 384 well plate NINDS AMC confirmatory qHTS for Zika virus inhibitors (AID 1347163); further: nearly all actives have a fitted effect of over 50% in size; further: potency means the concentration at half of the fitted maximal effect
In short: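 Linked NS2B-NS3 protease (final 5 nM, 30 nM or 60 nM) was preincubated with compounds (final up to 1 mM) for ~15 minutes. Ac-VKTGKR-AMC substrate (final 30 microM) then reacted for 25 minutes at room temperature in the dark. Fluorescence (ex 355/em 460 nm) was normalized to no-enzyme and no-inhibitor controls.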

[6] = tested on: Zika virus NS2B-NS3 protease (linked construct); test: 384 well plate NINDS Rhodamine confirmatory qHTS for Zika virus inhibitors (AID 1347164);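 further: fluorescence from protease cleavage of Ac-LKRR-rhodamine 110 substrate; nearly all actives have a fitted effect of over 65% in size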; further: potency means the concentration at half of the fitted maximal effect
In short: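 Linked NS2B-NS3 protease (final 5, 30 or 60 nM) preincubated ~15 minutes with compounds, then 10 microM Ac-LKRR-Rhodamine 110 added. Fluorescence (485/538 nm) read after 25 minutes at room temperature, normalized to no-enzyme and no-inhibitor controls.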

[7] = Vero cells viability qHTS for Zika virus inhibitors (AID 1347167)
In short: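 Counter-screen for cytotoxicity of hits from NS2B-NS3 protease qHTS. Overnight-attached cells (2.5 x 10^5 cells/mL, DMEM/4% FBS) were dosed in titration, incubated 24 to 48 hours, then assayed by CellTiter Glo.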

[8] = tested on: Zika virus NS2B-NS3 protease; test: Primary screen GU AMC qHTS for Zika virus inhibitors (AID 1347154); further: nearly all actives have a fitted effect of over 70% in size
In short: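 Unlinked Zika NS2B hydrophilic domain/NS3 protease domain noncovalent complex (25 nM final) in 10 mM Tris-HCl pH 8.0, 0.01% Tween 20, with AMC peptide substrate. Fluorescence (ex 340, em 450 nm) change over 15 min, room temperature; percent inhibition fitted to 4-parameter Hill equation.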

[9] = qHTS of pediatric cancer cell lines to identify multiple opportunities for drug repurposing: Primary screen for MG 63 (6-TG R) cells (AID 1347105); further: nearly all actives have a fitted effect of over 50% in size
In short: (§1)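 Luminescence from CellTiter-Glo served as readout of metabolically active cells after 48 h compound exposure. Titrations: MIPE 11-point, from 0.78 nM; NPC 8-point, from 0.59 nM (final). Concentration-response curves came straight from the primary screen.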

[10] = qHTS of pediatric cancer cell lines to identify multiple opportunities for drug repurposing: Primary screen for control Hh wild type fibroblast cells (AID 1347106);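 further: series mostly up to about 46 µM; a drop in luminescence marks cytotoxicity and a rise apparent proliferation; nearly all actives have a fitted effect of over 55% in size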
In short: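 Viability after 48 h compound treatment at 37C, 500-1,000 cells/well, read as ATP luminescence with CellTiter-Glo. Primary screens used 11-point (MIPE, 0.78 nM-46 µM) or 8-point (NPC, 0.59 nM-46 µM) final concentrations; follow-up screens used 11-point dilutions.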

Furin (Homo sapiens) = Furin (Homo sapiens) (UniProt P09958); test: Furin counterscreen qHTS for Zika virus inhibitors (AID 1347149); further: nearly all actives have a fitted effect of over 70% in size; further: potency means the concentration at half of the fitted maximal effect
Sequence of Furin (Homo sapiens) (P09958 whole entry, looked up): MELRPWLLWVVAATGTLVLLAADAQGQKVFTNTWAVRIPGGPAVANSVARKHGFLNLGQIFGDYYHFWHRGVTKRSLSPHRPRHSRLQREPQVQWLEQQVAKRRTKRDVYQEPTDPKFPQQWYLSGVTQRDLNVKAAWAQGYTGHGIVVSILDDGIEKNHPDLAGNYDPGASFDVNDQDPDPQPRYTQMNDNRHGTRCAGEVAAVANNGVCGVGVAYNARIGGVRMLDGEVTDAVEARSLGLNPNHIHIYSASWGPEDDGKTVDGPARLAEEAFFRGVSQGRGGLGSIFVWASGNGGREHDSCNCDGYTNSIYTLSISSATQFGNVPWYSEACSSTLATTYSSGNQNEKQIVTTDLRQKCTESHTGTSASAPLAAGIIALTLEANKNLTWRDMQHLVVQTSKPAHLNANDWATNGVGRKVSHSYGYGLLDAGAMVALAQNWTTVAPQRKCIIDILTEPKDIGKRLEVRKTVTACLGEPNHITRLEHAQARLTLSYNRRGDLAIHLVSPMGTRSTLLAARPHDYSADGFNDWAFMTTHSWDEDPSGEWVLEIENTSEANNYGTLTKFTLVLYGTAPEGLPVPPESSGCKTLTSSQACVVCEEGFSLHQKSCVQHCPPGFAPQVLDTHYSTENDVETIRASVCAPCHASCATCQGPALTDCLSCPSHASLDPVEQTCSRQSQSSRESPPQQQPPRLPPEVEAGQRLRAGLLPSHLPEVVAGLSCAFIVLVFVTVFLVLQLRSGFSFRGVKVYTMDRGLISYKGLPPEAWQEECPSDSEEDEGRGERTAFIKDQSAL
In short: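 Fluorogenic cleavage of BOC-RVRR-AMC (2 microM final, Km ~15 µM) was monitored (ex 340, em 450 nm) at 37C after 15 min RT preincubation of 5 nM furin with compounds in HEPES pH 7.0 buffer with CaCl2 and Triton X-100. Percent inhibition was fitted to a 4-parameter Hill curve.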

[11] = qHTS of pediatric cancer cell lines to identify multiple opportunities for drug repurposing: Primary screen for LAN-5 cells (AID 1347100); further: potency means the concentration at half of the fitted maximal effect
In short: (§2)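 Cells (500-1,000/well) in growth media were settled 5 h at 37 degrees C, then given compounds for 48 h. Viability was read as CellTiter-Glo luminescence. Primary runs used MIPE at 11 points (0.78 nM-46 µM) and NPC at 8 points (0.59 nM-46 µM); follow-ups used 11 points.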

[12] = ZIKV-mCherry secondary qHTS for Zika virus inhibitors (AID 1347158); further: potency means the concentration at half of the fitted maximal effect
In short: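 Vero cells (5,000/well) were given compound, then infected with ZIKV-mCherry at MOI 1 for 48–72 h at 37 °C. After PFA fixation and Hoechst staining, imaging gave percent mCherry-positive cells. The positivity threshold was RFU above 450, 3 SD over negative controls.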

[13] = qHTS of pediatric cancer cell lines to identify multiple opportunities for drug repurposing: Primary screen for BT-12 cells (AID 1347101); further: nearly all actives have a fitted effect of over 25% in size
In short: (§3)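 Cells (500-1,000/well) rested 5 h, then received compounds for 48 h; metabolically active cells were measured by CellTiter-Glo luminescence. Final concentrations spanned up to 46 µM (MIPE, 11-point) or 0.59 nM-46 µM (NPC, 8-point) in primary screens, 11-point in follow-ups.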

[14] = qHTS of pediatric cancer cell lines to identify multiple opportunities for drug repurposing: Primary screen for Rh18 cells (AID 1347102); further: nearly all actives have a fitted effect of over 65% in size
In short: as §2

[15] = qHTS of pediatric cancer cell lines to identify multiple opportunities for drug repurposing: Primary screen for OHS-50 cells (AID 1347103); further: nearly all actives have a fitted effect of over 40% in size
In short: as §3

[16] = qHTS of pediatric cancer cell lines to identify multiple opportunities for drug repurposing: Primary screen for RD cells (AID 1347104); further: nearly all actives have a fitted effect of over 55% in size
In short: as §1

[17] = qHTS of pediatric cancer cell lines to identify multiple opportunities for drug repurposing: Primary screen for Rh30 cells (AID 1347107); further: series mostly up to about 46 µM; nearly all actives have a fitted effect of over 75% in size
In short: as §2

[18] = qHTS of pediatric cancer cell lines to identify multiple opportunities for drug repurposing: Primary screen for Rh41 cells (AID 1347108)
In short: as §1

[19] = tested on: Zika virus NS2B-NS3 protease (unlinked); test: Optimization of GU AMC qHTS for Zika virus inhibitors: Unlinked NS2B-NS3 protease assay (AID 1347151); further: series mostly up to about 52 µM; nearly all actives have a fitted effect of over 80% in size
In short: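 Noncovalent NS2B hydrophilic domain–NS3 protease complex (25 nM final) in 10 mM Tris-HCl pH 8.0, 0.01% Tween 20; AMC substrate, room temperature 15 min (~20% conversion); fluorescence change normalized, 4-parameter Hill fit.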

Measured: Potency

COc1cc(Nc2nc3ccccc3nc2NS(=O)(=O)c2ccc(NC(=O)c3ccc(OC)c(C)c3)cc2)cc(OC)c1
active: [1] 11.1 µM | [2] 3.12 µM | [3] 2.82 µM | [4] 8.91 µM | [6] 22.4 µM
inactive: [5] | [7]

CC(=O)O[C@H]1C(=O)[C@@]2(C)[C@H]([C@H](OC(=O)c3ccccc3)[C@]3(O)C[C@H](OC(=O)[C@H](O)[C@@H](NC(=O)c4ccccc4)c4ccccc4)C(C)=C1C3(C)C)[C@]1(OC(C)=O)CO[C@@H]1C[C@@H]2O
inactive: [8] | [3] | [4]

COc1ccc(C(=O)C2CCN(CC(=O)N(Cc3nc4c(c(=O)[nH]3)COCC4)CC3CC3)CC2)cc1
inactive: [2] | [3]

Cc1ccc(N)cc1O
inactive: [9] | [10]

C[C@H](Oc1ccc(S(C)(=O)=O)cc1C(=O)N1CCN(c2ncc(C(F)(F)F)cc2F)CC1)C(F)(F)F
inactive: [3]

O=C(O)/C=C/c1ccc(-c2ccc(O)c(C34CC5CC(CC(C5)C3)C4)c2)cc1
active: Furin (Homo sapiens) 44.1 µM | [1] 44.1 µM | [2] 1.11 µM | [3] 2.24 µM | [4] 2.24 µM | [6] 3.55 µM
inactive: [5]

CC(C)(C)Nc1nc2cc(Cl)c(Cl)cc2nc1S(C)(=O)=O
inactive: [2] | [4]
active: [3] 89.1 µM

C=C1C(=O)OC2C1CCC(=C)C1CC(OC(C)=O)C(=C)C12 (configuration not stated)
active: [3] 31.6 µM

Nc1ccccc1N
inactive: [9] | [10] | [8]
active: [11] 17.2 µM

OC/C=C/C=C/[C@H]1Cc2cc(O)cc(O)c2O1
active: [2] 22.1 µM | [3] 39.8 µM
inactive: [4]

CC(C)c1cccc2c(-c3ccccc3)cc(-c3ccc(-c4ccc(C(=O)O)cc4)[nH]3)nc12
inactive: [5] | [6] | [7]
active: Furin (Homo sapiens) 39.3 µM | [1] 49.4 µM | [2] 1.97 µM | [12] 7.08 µM | [3] 3.55 µM | [4] 7.08 µM

Cc1noc(-c2ccc(-c3ccc(CC(=O)O)cc3)cc2)c1NC(=O)O[C@H](C)c1ccccc1
active: [3] 14.1 µM

CCOCCOC(=O)/C=C/c1ccc(OC)cc1
inactive: [11] | [13] | [14] | [15] | [16] | [9] | [10] | [17] | [18]

Cc1ccc(C(=O)Nc2noc3ccccc23)cc1
inactive: [3]

CC[C@]1(O)CC2CN(CCc3c([nH]c4ccccc34)[C@@](C(=O)OC)(c3cc4c(cc3OC)N(C)[C@H]3[C@@](O)(C(=O)OC)[C@H](OC(C)=O)[C@]5(CC)C=CCN6CC[C@]43[C@@H]65)C2)C1 (some centres not stated)
inactive: [19] | [4]

O=C(O)c1c(O)c(-c2ccccc2)nc2ccccc12
inactive: [11] | [13] | [14] | [15] | [16] | [9] | [10] | [17] | [18] | [8]

O=C(Nc1ccc(S(=O)(=O)Nc2nccs2)cc1)C(c1ccccc1)c1ccccc1
active: [2] 6.98 µM | [3] 6.31 µM | [4] 7.08 µM | [6] 50.1 µM
inactive: Furin (Homo sapiens) | [12] | [5] | [7]

O=C(N/N=C/c1ccc(O)c(O)c1)c1cc2ccccc2cc1O
active: [2] 2.32 µM | [4] 5.01 µM | [5] 50.1 µM | [6] 0.447 µM
inactive: Furin (Homo sapiens) | [7]

C=C1[C@H](OC(C)=O)[C@H]2[C@@H](OC(C)=O)[C@](C)(OC(C)=O)C[C@]2(OC(C)=O)C(=O)[C@H](C)/C=C/C(C)(C)C(=O)[C@H](OC(=O)C(C)CC)[C@H]1OC(C)=O (some centres not stated)
inactive: [3]

CC1=C(C(=O)OCc2ccccc2)C(c2ccc(-c3ccccc3)cc2)NC(=O)N1CCCCCC(=O)O (configuration not stated)
active: Furin (Homo sapiens) 39.3 µM | [1] 31.2 µM | [2] 2.48 µM | [3] 3.16 µM | [4] 7.94 µM | [5] 3.55 µM | [6] 0.631 µM
inactive: [7]

C=CC/C=C\C/C=C\CCCCCCCc1cccc(O)c1C(=O)O
inactive: [6] | [7]
active: [1] 6.85 µM | [2] 4.32 µM | [3] 8.91 µM | [4] 3.98 µM | [5] 44.7 µM

COc1ccc(C(=O)n2c(C)c(Cc3cccc(O[C@@H](C)C(=O)O)c3)c3cc(OC(F)(F)F)ccc32)cc1
active: Furin (Homo sapiens) 49.4 µM | [1] 22.1 µM | [2] 2.78 µM | [3] 3.16 µM | [5] 12.6 µM
inactive: [6] | [7]

Source: PubChem BioAssay (NCATS)
